Laboratory results published in PubChem BioAssay AID1159580 (chemical genetic matrix, 2015).
Where “and” joins values, the source holds several entries; their conditions need not be identical. Identical values can stand only once. In all, about 5,500 compounds went through this assay and about 2,000 (36%) were called active. Roughly 18% stayed inconclusive and do not appear here. Cut-off read from the data, not from the text of the source: active = normalized growth mostly below about 0.91 (no sharp cut-off); inconclusive = no clear call, values can overlap the other calls; inactive = mostly above about 0.92. This is one part of the list.

Experiment: chemical genetic growth profiling, strain panel (AID 1159580);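 note: tested at 20 µM; growth read once vehicle control cultures reached saturation at 30 °C; 1 = growth at the plate median or of vehicle wells; lower values mean less growth of the strain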
Details: S. cerevisiae deletion strains, growth OD

Measured: normalized growth

Cc1ccc(-c2cc(C(F)(F)F)nn2-c2ccc(S(N)(=O)=O)cc2)cc1
inactive: locus YAL013W, strain DEP1, hits give low values 1 | locus YAL021C, strain ccr4, hits give low values 1 | locus YAL026C, strain drs2, hits give low values 1.03 | locus YAL030W, strain snc1, hits give low values 1.03 | locus YBL061C, strain skt5, hits give low values 1.02 | locus YBR009C, strain hhf1, hits give low values 1.03 | locus YBR021W, strain FUR4, hits give low values 1 | locus YBR023C, strain chs3, hits give low values 1.02 | locus YBR171W, strain sec66, hits give low values 1.05 | locus YBR229C, strain ROT2, hits give low values 0.992 | locus YBR231C, strain swc5, hits give low values 1.05 | locus YBR279W, strain paf1, hits give low values 1.02 | locus YCL011C, strain gbp2, hits give low values 1.03 | locus YCL016C, strain dcc1, hits give low values 1.03 | locus YCL029C, strain bik1, hits give low values 1.04 | locus YCL061C, strain MRC1, hits give low values 1.02 | locus YCL069W, strain vba3, hits give low values 1.03 | locus YCR088W, strain abp1, hits give low values 1.02 | locus YDL005C, strain med2, hits give low values 1.03 | locus YDL035C, strain GPR1, hits give low values 0.979 | locus YDL040C, strain nat1, hits give low values 1.03 | locus YDL074C, strain BRE1, hits give low values 0.975 | locus YDL101C, strain DUN1, hits give low values 1.02 | locus YDL134C, strain PPH21, hits give low values 0.999 | locus YDL185W, strain tfp1, hits give low values 1.02 | locus YDL192W, strain arf1, hits give low values 0.998 | locus YDR001C, strain nth1, hits give low values 1.02 | locus YDR069C, strain doa4, hits give low values 1.02 | locus YDR101C, strain arx1, hits give low values 1.01 | locus YDR137W, strain rgp1, hits give low values 1.02 | locus YDR150W, strain NUM1, hits give low values 1 | locus YDR159W, strain sac3, hits give low values 1.02 | locus YDR162C, strain NBP2, hits give low values 0.988 | locus YDR195W, strain ref2 1.05 | locus YDR297W, strain sur2, hits give low values 1.02 | locus YDR318W, strain mcm21, hits give low values 1.02 | locus YDR334W, strain swr1, hits give low values 1.04 | locus YDR335W, strain msn5, hits give low values 1.03 | locus YDR388W, hits give low values 1.01 | locus YDR392W, strain spt3, hits give low values 1.03 | locus YDR502C, strain sam2, hits give low values 1 | locus YEL003W, strain gim4, hits give low values 1.03 | locus YEL037C, strain rad23, hits give low values 1.03 | locus YEL061C, strain CIN8 (second series), hits give low values 1.04 | locus YEL061C, strain CIN8, hits give low values 0.994 | locus YER015W, strain faa2, hits give low values 1.03 | locus YER016W, strain bim1, hits give low values 1.03 | locus YER110C, hits give low values 1.02 | locus YER111C, strain swi4, hits give low values 1.05 | locus YER155C, strain BEM2 (second series), hits give low values 1.04 | locus YER155C, strain BEM2, hits give low values 1.01 | locus YER167W, strain BCK2, hits give low values 0.998 | locus YFR010W, strain ubp6, hits give low values 1.04 | locus YGL078C, strain dbp3, hits give low values 0.996 | locus YGL086W, strain mad1, hits give low values 0.991 | locus YGL167C, strain pmr1, hits give low values 1.04 | locus YGL173C, strain kem1, hits give low values 1.01 | locus YGL227W, strain vid30, hits give low values 1.04 | locus YGL240W, strain doc1, hits give low values 1.04 | locus YGL248W, strain PDE1, hits give low values 0.996 | locus YGL253W, strain hxk2, hits give low values 1.02 | locus YGR078C, strain PAC10, hits give low values 1.01 | locus YGR135W, strain pre9, hits give low values 1.02 | locus YGR229C, strain SMI1, hits give low values 0.998 | locus YGR252W, strain gcn5, hits give low values 0.962 | locus YHR013C, strain ard1, hits give low values 1.06 | locus YHR027C, strain rpn1, hits give low values 1.03 | locus YHR030C, strain SLT2, hits give low values 1.01 and 0.968 | locus YHR079C, strain IRE1 (second series), hits give low values 1.02 | locus YHR079C, strain IRE1, hits give low values 0.963 | locus YHR094C, strain hxt1, hits give low values 1.01 | locus YHR129C, strain ARP1, hits give low values 1 | locus YHR142W, strain chs7, hits give low values 1.03 | locus YHR200W, strain rpn10, hits give low values 1.01 | locus YIL066C, strain RNR3, hits give low values 0.994 | locus YIL073C, strain SPO22, hits give low values 0.994 | locus YIL125W, strain kgd1, hits give low values 1.01 | locus YIR030C, strain dcg1, hits give low values 1.01 | locus YJL092W, strain hpr5, hits give low values 1.02 | locus YJL095W, strain BCK1 (second series), hits give low values 1.02 | locus YJL095W, strain BCK1, hits give low values 1.04 and 0.974 | locus YJL115W, strain asf1, hits give low values 1.03 | locus YJL129C, strain trk1, hits give low values 1.06 | locus YJL134W, strain LCB3, hits give low values 1 | locus YJL154C, strain vps35, hits give low values 1.02 | locus YJL164C, strain tpk1, hits give low values 1.03 | locus YJL166W, strain qcr8, hits give low values 1.01 | locus YJL168C, strain set2, hits give low values 1.02 | locus YJL187C, strain SWE1 (second series), hits give low values 1.03 | locus YJL187C, strain SWE1, hits give low values 1.02 | locus YJR043C, strain POL32, hits give low values 1.01 | locus YJR066W, strain TOR1, hits give low values 0.974
